This is a sample that favours compounds with a hit; in the whole collection about 4.2% have one here.
FBA Mtb inh: inhibits M. tuberculosis FBA enzyme; P9WQA3; purified M. tuberculosis FBA, fluorescence read-out; inhibition, % at 1 µM; hit rate 2.3% among 360,000; AID 588726
GDH-TPI counter-1: inhibits GDH-TPI coupling enzymes, artifact for Mtb FBA screen; GDH-TPI coupled enzyme counterscreen, NADH absorbance; inhibition, % at 4.8 µM; hit rate 1.2% among 360,000; AID 588335; in the data active means inhibition above about 30%
CCHFV vOTU inh: blocks the CCHF virus ovarian tumor domain protease; CCHFV vOTU protease, Pep-AMC fluorescence; hit rate 0.55% among 370,000; inhibition, % at 11.5 µM; in the data active means inhibition above about 30%
RecA splice inh: Mtb RecA intein splicing inhibition | cell-free RecA intein splicing, fluorescence | inhibition, % (no concentration beside the values) | P9WHJ3 | hit rate 0.75% among 290,000; in the data active means inhibition above about 30%
Target sequence (P9WHJ3 whole entry, looked up, canonical isoform): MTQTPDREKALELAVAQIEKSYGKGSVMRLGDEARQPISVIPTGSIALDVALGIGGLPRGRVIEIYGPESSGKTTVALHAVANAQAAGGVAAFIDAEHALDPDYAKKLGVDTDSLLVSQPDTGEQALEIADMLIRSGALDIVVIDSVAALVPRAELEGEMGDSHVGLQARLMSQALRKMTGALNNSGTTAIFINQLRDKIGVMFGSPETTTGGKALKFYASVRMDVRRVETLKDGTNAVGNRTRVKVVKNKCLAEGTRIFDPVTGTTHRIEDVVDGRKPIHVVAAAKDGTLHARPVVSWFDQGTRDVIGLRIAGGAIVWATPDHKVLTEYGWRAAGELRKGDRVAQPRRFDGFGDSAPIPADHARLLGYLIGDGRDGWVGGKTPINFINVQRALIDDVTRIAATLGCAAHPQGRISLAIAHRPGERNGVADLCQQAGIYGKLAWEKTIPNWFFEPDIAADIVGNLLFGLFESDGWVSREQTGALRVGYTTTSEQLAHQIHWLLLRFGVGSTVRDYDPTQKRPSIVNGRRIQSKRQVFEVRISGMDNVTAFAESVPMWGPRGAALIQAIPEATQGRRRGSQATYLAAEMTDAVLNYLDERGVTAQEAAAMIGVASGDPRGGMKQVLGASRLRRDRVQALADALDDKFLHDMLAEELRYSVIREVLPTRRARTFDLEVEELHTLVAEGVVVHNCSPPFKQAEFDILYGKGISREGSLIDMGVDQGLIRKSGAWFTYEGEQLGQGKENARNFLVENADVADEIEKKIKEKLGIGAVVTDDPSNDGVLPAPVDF
Mtb FBA confirm: confirmation of M. tuberculosis fructose-bisphosphate aldolase inhibitors. purified M. tuberculosis FBA, fluorescence read-out. hit rate 78% among 5,600. inhibition, % at 1 µM. shares compounds with FBA Mtb inh
GDH-TPI counter-2: GDH-TPI inhibition counter-screen for FBA inhibitors; GDH-TPI coupled enzyme counterscreen, fluorescence; hit rate 81% among 5,600; AID 652141; shares compounds with FBA Mtb inh; inhibition, % at 1 µM; in the data active means inhibition above about 10%
GDH-TPI DR: counter-screen for M. tuberculosis FBA inhibitors: GDH-TPI dose response | shares compounds with FBA Mtb inh | GDH-TPI coupled enzyme assay, fluorescence, artifact counterscreen | IC50, µM | hit rate 79% among 170; call rule not given here
Hits are given with their value; n = inactive; x = not tested or not shown; + = active, no number. Unless noted, no stated cut-off is given here; in the data, active means inhibition above about 27%; inactive means the rest.

SMILES	FBA Mtb inh	GDH-TPI counter-1	CCHFV vOTU inh	RecA splice inh	Mtb FBA confirm	GDH-TPI counter-2	others
COc1ccc(-c2cc(C(F)F)n3ncc(C(=O)N4CCN(C)CC4)c3n2)cc1	30	n	n	n	39	34
COC(=O)Nc1nnc(-c2ccc(OC)cc2)s1	43	n	n	x	58	56
CCc1c(C)[nH]c2nc3ccccc3n2c1=O	n	n	n	n	x	x
COc1ccc([C@H]2OC(=O)C[C@@H]2C(=O)N2CCN(c3ccccc3Cl)CC2)cc1OC	x	x	n	x	x	x
CC1(C(=O)NCc2ccccc2)Cc2c(-c3ccc4c(c3)OCO4)ccnc2O1 (centres undefined)	68.6	n	n	x	109.1	104.7
O=C(NC1CCCC1)c1ccc2c(c1)N(Cc1ccccc1)CCS2	90.3	n	n	n	103.4	115.8
Cc1ccccc1N(C(=O)c1snc(C(N)=O)c1N)C(C(=O)NC1CCCCC1)c1ccc(O)cc1 (centres undefined)	34.9	n	n	n	n	n
COc1c2ccc(C(=O)NCc3cc(C(F)(F)F)cc(C(F)(F)F)c3)cc2nn1C	45.6	n	n	n	97.0	73.3
CCCc1cc(=O)oc2cc(OCc3nn[nH]n3)ccc12	34	n	n	n	57	36
CCCC(=O)NC(c1cccs1)c1cc([N+](=O)[O-])c2cccnc2c1O (centres undefined)	n	n	n	n	x	x
CC(Oc1ccc2c3c(c(=O)oc2c1)CCCC3)C(=O)NCc1cccnc1 (centres undefined)	71.1	n	n	n	+	155.5
COc1ccc(S[C@]2(C(=O)NC(C)C)CC(=O)N[C@@H]2c2ccc(OC)cc2)cc1	x	x	n	x	x	x
O=c1cc(-c2ccccc2)[nH]c2nc3ccccc3n12	51.3	n	n	n	+	+
COc1ccc(Cn2c(NC(=O)c3ccccc3)nc(Cc3ccccc3)c2-c2ccccc2)c(OC)c1	x	x	n	x	x	x
COc1ccc2c(c1)[nH]c1c(=O)n(CCN3CCOCC3)cnc12	n	n	n	n	x	x
Cc1coc2c1c(C)cc1oc(=O)c(CC(=O)NCCCN3CCCC3=O)c(C)c12	66.1	n	n	n	n	n	GDH-TPI DR=2.31
N#Cc1nc(-c2ccc(OCc3ccccc3)cc2)oc1N1CCC(C(N)=O)CC1	n	n	n	n	x	x
COc1ccc2c(c1OC)C(=O)OC2Nc1nc(-c2ccc(-c3ccccc3)cc2)cs1 (centres undefined)	34	n	n	n	n	n	GDH-TPI DR=9.5
CCOC(=O)[C@]12CCCC=C1N(Cc1ccc(OC)cc1)C(=O)[C@@H]2CC(=O)N1CCN(C(=O)C2CC2)CC1	x	x	n	x	x	x
Cc1cc(O)c(N=Nc2ccc(C(=O)O)cc2)cc1C	n	n	n	x	x	x
N#Cc1c(CSCC(=O)O)cc(=O)n2c1[nH]c1ccccc12	n	n	n	n	x	x
N=c1c(C(=O)NCC2CCCO2)cc2c(=O)n3ccccc3nc2n1Cc1ccco1 (centres undefined)	27.6	n	n	x	+	191.5
O=C(NC1CCCCN(Cc2ccc(Cl)cc2)C1=O)c1ccc(F)c(F)c1 (centres undefined)	x	x	n	x	x	x
CCCCCCCCN1C(=O)N2Cc3cc(OC)ccc3C2CS1(=O)=O (centres undefined)	x	x	n	x	x	x
CC(C)CSc1ncccc1-c1nc2ccccc2[nH]1	x	x	n	x	x	x
SMILES	FBA Mtb inh	GDH-TPI counter-1	CCHFV vOTU inh	RecA splice inh	Mtb FBA confirm	GDH-TPI counter-2	others
OC1c2c(F)cccc2N=C2CCCCCN21 (centres undefined)	48	n	n	x	141	138
CCOc1ccc(NC(=O)CN2CCCC2c2cccs2)cc1S(=O)(=O)N1CCCCC1 (centres undefined)	n	n	n	x	x	x
C=CCN1C(=O)C(Cc2ccc(F)cc2)S/C1=N/N=C/c1cccs1 (centres undefined)	n	n	n	n	x	x
Cc1ccc(S(=O)(=O)c2cc3c(=O)n4ccccc4nc3n(CC3CCCO3)c2=N)cc1C (centres undefined)	36.6	n	n	n	91.8	63.1
CC(=O)c1cccc(S(=O)(=O)Nc2ccccc2N2CCOCC2)c1	n	n	n	x	x	x
COCCOCCn1c(/C=C/c2ccccc2)nc2ccccc21	28.1	n	n	n	n	n
CCC(C)N1CC(=O)N2C(c3ccc(OC)cc3OC)c3[nH]c4ccccc4c3C[C@H]2C1=O (some centres undefined)	n	n	n	n	x	x
CCOC(=O)C1=CN(Cc2ccc(OC)cc2)C=C(C(=O)OCC)C1c1cccs1	32	n	n	n	151	136
C=CC[C@H](CC(=O)N(CCO)Cc1ccccc1)C(=O)NCCOC(=O)[C@H](CC=C)CC(=O)OC(C)(C)C	n	n	n	x	x	x
O=C(Cc1cccs1)Nc1cccc(-c2nc3cc4ccccc4cc3[nH]2)c1	56	n	n	n	n	n
CCCOc1ccc2cc(C(=O)NCc3ccccc3)c(=O)oc2c1	44	n	n	n	50	39
Cc1cccc(CSCC(=O)N2CCN(S(=O)(=O)c3ccccc3C#N)CC2)c1	n	n	n	x	x	x
CCOc1ccc(N(CC)C(=O)c2cn(CC)c(=O)c3cc(OC)c(OC)cc23)cc1	n	n	n	n	x	x
Cc1ccc2cc3cc(C(=O)NCCCN4CC(C)CC(C)C4)oc3nc2c1 (centres undefined)	85.1	n	n	n	56.3	36.2
CCc1cc(=O)oc2cc(C)cc(OC(C)C(=O)NC3CCN(Cc4ccccc4)CC3)c12 (centres undefined)	51	n	n	n	n	n	GDH-TPI DR=3
COc1ccc(C2=NOC(C)(c3nnc(-c4ccccc4)o3)C2)cc1 (centres undefined)	n	n	n	n	x	x
Cc1ccc2nc(-c3ccco3)c(Cc3cccc(F)c3)n2c1	31	x	n	x	+	138
CCOP(=O)(OCC)c1nc(-c2ccc(C)cc2)oc1NCc1ccccc1	84	n	n	n	172	186
O=C(C[n+]1cccc2ccccc21)c1ccc([N+](=O)[O-])cc1	n	n	n	n	x	x
O=C(COC(=O)/C=C/c1cccc(Cl)c1)NC1CC1	n	n	n	x	x	x
CC(=O)N1CCc2cc(S(=O)(=O)NCCC(=O)N(C)Cc3ccccc3F)ccc21	x	x	n	x	x	x
CC(NC(=O)CCC(=O)Nc1ccccc1O)c1ccccc1 (centres undefined)	n	n	n	n	x	x
Cc1cc(OCc2nn[nH]n2)c2c3c(c(=O)oc2c1)CCCC3	84	n	n	n	59	47
CC(C)(C)C(=O)OCc1ccc(C2=CC(=O)CC(C)(C)C2=O)cc1	n	n	n	x	x	x
COc1ccc2oc(C(=O)OCC(=O)Nc3ccc(NC(C)=O)cc3)c(C)c2c1	27.4	n	n	x	93.9	79.7
FC(F)(F)c1ccc(Sc2nnc(-c3cccs3)n2CC2CCCO2)nc1 (centres undefined)	83.2	n	n	n	98.5	68.8
C=CCOc1c(Br)cc(C2C3=C(CCCC3=O)N(C)C3=C2C(=O)CCC3)cc1OCC	58	n	n	n	58	41
COc1ccc(S(=O)(=O)N(C)[C@H]2C[C@H]3c4cc(Oc5ccccc5C)ccc4CCN3C(=O)[C@H]2[C@H](C)O)cc1	n	n	n	x	x	x
CCc1cc(=O)oc2c(C)c(OC(C)C(=O)NCCCn3ccnc3)ccc12 (centres undefined)	65.6	n	n	n	77.5	67.8
CCNc1nc(Cl)nc(-c2cn(-c3ccccc3)c3ccccc23)n1	n	n	n	n	x	x

Screens deposited in PubChem by several laboratories.
